Compound activity from PubChem BioAssay.
D1 PAM = enhances dopamine response at the human D1 receptor. P21728. HEK293 TREx D1 cells, calcium flux, dopamine EC20 potentiation. potentiation, % at 10 µM. 0.036% of 360,000 active; in the data active = potentiation above about 30%
TRHR agonist-1 = activates the human TRH receptor; P34981; 0.18% of 360,000 active; TRHR cells, calcium flux fluo-8, FDSS agonist mode; activation, % at 2 µM; AID 493084; in the data active = activation above about 30%
Target sequence (P34981 whole entry, looked up): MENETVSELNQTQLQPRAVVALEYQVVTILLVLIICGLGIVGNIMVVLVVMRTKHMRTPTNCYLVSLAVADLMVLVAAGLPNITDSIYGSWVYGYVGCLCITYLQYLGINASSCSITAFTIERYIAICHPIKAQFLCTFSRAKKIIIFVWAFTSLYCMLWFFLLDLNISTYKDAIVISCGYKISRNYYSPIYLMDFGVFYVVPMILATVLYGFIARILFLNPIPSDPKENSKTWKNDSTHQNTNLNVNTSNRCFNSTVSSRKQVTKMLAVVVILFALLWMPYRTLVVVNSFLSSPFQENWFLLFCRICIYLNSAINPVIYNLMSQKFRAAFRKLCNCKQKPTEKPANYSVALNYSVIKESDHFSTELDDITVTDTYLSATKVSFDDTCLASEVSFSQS
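Agonist-mode FDSS calcium read (Ex 480/Em 530, 1 s cycles) in 1536-well TRHR cells with fluo-8 dye, after 10-cycle baseline and 23 nL compound addition; TRH at EC20 (10 nM final) added afterwards for the enhancer phase.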
D1 ag = agonists of human D1 dopamine receptor. P21728. AID 504660. activation, % at 2 µM. HEK293 T-REx D1 cells, calcium flux, agonist mode. 1% of 360,000 active; in the data active = activation above about 30%
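Agonism was scored from calcium flux recorded over 180 s (1 read/s) after pintool compound addition, following a 10-cycle baseline. Cells were inducible force-coupled HEK293 TREx D1, plated overnight at 30 C and loaded with no-wash calcium dye.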
TRHR enhancer-1 = TRH receptor (human) allosteric enhancement; TRHR cells, fluo-8 calcium fluorescence, EC20 TRH enhancement; enhancement, % at 2 µM; P34981; 0.66% of 360,000 active; in the data active = enhancement above about 30%
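Enhancer read-out: after compound pinning and an initial kinetic agonist-mode read, an EC20 of TRH (10 nM final) was injected and fluo-8 calcium signal (Ex 480/Em 530) followed at 1 s/cycle for 100 cycles in TRHR-expressing cells.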
D1 antag = human D1 dopamine receptor antagonism; activity change, negative = inhibition, % at 10 µM; 3.2% of 360,000 active; P21728; AID 504652; HEK293 TREx D1 cells, calcium flux, dopamine EC80; stronger effect = lower value; in the data active = activity change below about -30%
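HEK293 T-REx cells expressing inducible, force-coupled D1 receptor; no-wash Ca dye, 30–90 min RT. Cmpd → 180 s read at 1 Hz → EC80 DA → 180 s read.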
TRHR enhancer-2 = confirmation of human TRH receptor allosteric enhancers; activity change, negative = inhibition, % at 46.1 µM; TRH receptor cell assay, enhancer confirmation qHTS; 970 tested, under 10 active; shares compounds with TRHR enhancer-1;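 note: compound effect scored on response to added TRH at EC20 of 10 nM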
TRHR agonist-2 = human TRH receptor agonism confirmation; shares compounds with TRHR enhancer-1; TRHR-expressing cells, agonist activation read-out; Potency, µM (doses to about 46.1 µM), most hits filed as activators; 8% of 970 active; AID 493078; note: nearly all actives have a fitted effect of over 75% in size
Of the large screens only hits and unclear results are named; the others gave an inactive call (follow-up assays come after a bar, where shown); ! = not active in a repeat. This is a sample that favours compounds with a hit; in the whole collection about 4.7% have one here. Unless noted, calls come from the whole dose curve; as a rule, active = well fitted curve in the direction sought with a large enough effect; inconclusive = small, poorly fitted or top-dose-only effect, or another doubt; inactive = no such curve, though single readings can be large; an effect the other way counts as inactive or inconclusive.

COc1cccc(NC(=O)c2ccc(N3C(=O)C4CC=C(C)CC4C3=O)cc2)c1 (stereo not drawn)	none
C=CCn1c(=O)c2ccccc2n2c(SC(C)C(N)=O)nnc12 (stereo not drawn)	TRHR enhancer-1 45 | TRHR enhancer-2 inactive | TRHR agonist-2 inactive
COc1ccc(-c2cc(C(=O)Nc3cc(C)nn3-c3ccccc3)no2)cc1OC	TRHR enhancer-1 57! | TRHR enhancer-2 inactive | TRHR agonist-2 inactive
COc1ccccc1CCNC(=O)c1cc2c(=O)n3cccc(C)c3nc2n1C	none
O=C(Cc1cccs1)N=Nc1c(O)[nH]c2ccccc12	TRHR enhancer-1 43.1 | TRHR enhancer-2 inactive | TRHR agonist-2 inactive
CCOC(=O)Cc1csc(SCC(=O)NC2CCCC2)n1	TRHR enhancer-1 51.6 | TRHR enhancer-2 inactive | TRHR agonist-2 inactive
O=C(NNC(=O)c1nn(-c2ccc(F)cc2)ccc1=O)c1ccc(C(F)(F)F)cc1	TRHR enhancer-1 45 | TRHR enhancer-2 inactive | TRHR agonist-2 inactive
C=CCc1cc(/C=N/NC(=O)CSc2nnc(CCCc3ccc(OC)cc3)o2)cc(OC)c1O	none
CCOc1ccc(NC(C)C(=O)N/N=C/c2cccs2)cc1 (stereo not drawn)	TRHR enhancer-1 50 | TRHR enhancer-2 inactive | TRHR agonist-2 inactive
Cc1cccc(C(=O)NC(=S)Nc2ccc(S(=O)(=O)N3CCN(C)CC3)cc2)c1	none
CN1OCC(S(=O)(=O)c2ccccc2)C1c1ccccc1 (stereo not drawn)	TRHR enhancer-1 44 | TRHR enhancer-2 inactive | TRHR agonist-2 inactive
COc1ccc(NC(=O)NNC(=O)COc2ccc3cc(Br)ccc3c2)cc1OC	none
CCOc1ccc(CCNC(=O)CCn2c(=O)c3cccn3c3ccc(F)cc32)cc1	none
Cc1ccc(S(=O)(=O)NCC(=O)OCc2cc(=O)oc3cc(C)ccc23)cc1	none
COc1ccccc1CN(C)C(=O)CN1CCN(S(=O)(=O)c2ccc3c(c2)OCCCO3)CC1	TRHR enhancer-1 55 | TRHR enhancer-2 inactive | TRHR agonist-2 inactive
C=CCOc1ccc(C2C(C(=O)c3ccco3)=C(O)C(=O)N2c2nnc(C)s2)cc1 (stereo not drawn)	TRHR agonist-1 40, D1 ag 57 | TRHR enhancer-2 inactive | TRHR agonist-2 inactive
COCCCNC(=O)c1ccc2c(c1)nc1n2CCCCC1	none
Nc1ncnc(Nc2ccc(F)c(Cl)c2)n1	TRHR enhancer-1 45.0 | TRHR enhancer-2 inactive | TRHR agonist-2 inactive
Cc1ccc(S(=O)(=O)NCCC(=O)N2CCC(C)CC2)cc1	none
CCOc1ccc(Nc2nc(N3CCOCC3)nc(N3CCOCC3)n2)cc1	TRHR enhancer-1 50.2 | TRHR enhancer-2 inactive | TRHR agonist-2 inactive
CC1CN(S(=O)(=O)Cc2ccccc2)CC(C)O1 (stereo not drawn)	none
Cc1ccc(SCc2c(C(=O)N/N=C/c3ccccc3)nnn2-c2nonc2N)cc1	none
CN(C)c1ccc(/C=C/c2nc3ccccc3c(=O)[nH]2)cc1	TRHR agonist-1 59.0, D1 ag 38.5 | TRHR enhancer-2 inconclusive | TRHR agonist-2 20.6µM
N=c1sccn1CC(=O)Nc1cccc(Oc2ccccc2)c1	none
Cc1c(/C=N/O)c2ccccn2c1C=O	TRHR enhancer-1 60 | TRHR enhancer-2 inactive | TRHR agonist-2 inactive
CCOC(=O)c1ccc(N2C(=O)c3[nH]nc(-c4ccc(C)cc4)c3C2c2cccc(F)c2)cc1 (stereo not drawn)	none
CCCOC(=O)CC1C(=O)NCCN1Cc1cc(OC)cc(OC)c1 (stereo not drawn)	none
Cn1nc(C(=O)NCc2ccc(F)cc2)cc1C(=O)NCc1ccc(F)cc1	TRHR enhancer-1 46 | TRHR enhancer-2 inactive | TRHR agonist-2 inactive
Cn1nc(C(=O)Nc2nc3ccc(S(C)(=O)=O)cc3s2)ccc1=O	TRHR enhancer-1 45.1 (no result: D1 antag) | TRHR enhancer-2 inactive | TRHR agonist-2 inactive
COc1cc(C2c3c(-c4cc(C)ccc4O)n[nH]c3C(=O)N2CCCO)ccc1OCCC(C)C (stereo not drawn)	none
COc1cccc(-c2cc(C(=O)Nc3ccc(OC)c(OC)c3)no2)c1	none | TRHR enhancer-2 inactive | TRHR agonist-2 inactive
CCOC(=O)c1cc([N+](=O)[O-])sc1NC(=O)c1ccc(S(=O)(=O)N2CC3(C)CC2CC(C)(C)C3)cc1 (stereo not drawn)	TRHR agonist-1 37 | TRHR enhancer-2 inactive | TRHR agonist-2 inconclusive
COc1ccccc1NC(=O)C1CCCN(S(=O)(=O)c2c(C)noc2C)C1 (stereo not drawn)	none
CC(=O)NC(c1ccc([N+](=O)[O-])cc1)c1c(O)ccc2ccccc12 (stereo not drawn)	none
CCc1ccc(NC(=O)N(Cc2cccnc2)Cc2ccco2)cc1	TRHR enhancer-1 43 (no result: D1 antag) | TRHR enhancer-2 inconclusive | TRHR agonist-2 16µM
Cc1ccnc(NC(=O)C2CCN(S(=O)(=O)c3ccc(Cl)c(C(F)(F)F)c3)CC2)c1	none
O=C(NCc1ccc(Cl)s1)C1CCC(=O)N(CCc2cccc(F)c2)C1 (stereo not drawn)	none
CCOC(=O)CN1C(=O)S/C(=C/C=C/c2ccc(N(C)C)cc2)C1=O	TRHR agonist-1 32.4, D1 ag 105.0 | TRHR enhancer-2 inactive | TRHR agonist-2 inconclusive
COCCNC(=S)N/N=C/c1ccc(-c2ccc([N+](=O)[O-])cc2)o1	TRHR agonist-1 33.8, D1 ag 87.6 | TRHR enhancer-2 inactive | TRHR agonist-2 10.3µM
CSCc1ccc(C(=O)NC(C)c2cnn(-c3ccccn3)c2C)o1 (stereo not drawn)	none
Cc1cccc2sc(N(Cc3cccnc3)C(=O)Cc3ccccc3)nc12	none (no result: D1 antag)
Cc1ccc(Cl)cc1N1CCN(C(=O)c2cc3c(=O)n(C)c4ccccc4c3s2)CC1	none
CN(c1ccc(C(=O)N2CCN(c3ccc(F)cc3)CC2)cc1)S(C)(=O)=O	TRHR enhancer-1 56.0 | TRHR enhancer-2 inactive | TRHR agonist-2 inactive
Cc1ccc(C(=O)NCc2ccncc2)cc1S(=O)(=O)N1CCOCC1	TRHR enhancer-1 44 | TRHR enhancer-2 inactive | TRHR agonist-2 inactive
COc1ccc(C(=O)Oc2ccc(/C=N/NC(=O)c3ccccc3OC)cc2[N+](=O)[O-])cc1	TRHR enhancer-1 50.9 | TRHR enhancer-2 inactive | TRHR agonist-2 inactive
CCc1cc(C(=O)N2CCCC(CCC(=O)N3CCN(c4ccccn4)CC3)C2)no1 (stereo not drawn)	TRHR enhancer-1 42 | TRHR enhancer-2 inactive | TRHR agonist-2 inactive
CCCN(C(=O)c1coc(=O)c2ccccc12)c1ccccc1C	none
N#Cc1ccsc1NC(=O)CSc1ncn[nH]1	none
